# Measurements taken from PubChem BioAssay AID485346 (Sanford-Burnham Center for Chemical Genomics, 2010).
# The whole screen tested about 330,000 compounds, of which about 10,000 (3%) were called active. Only a selection was taken, and actives are over-represented in it overall. A number with no mark means an inactive call.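 The calls were made as follows: active = inhibition of at least 50% at 8 µM in the primary screen; inactive = the rest.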
# Biological target: Protein Mdm4 (Homo sapiens) + E3 ubiquitin-protein ligase Mdm2 (Homo sapiens) (UniProt O15151+Q00987)
# Sequence (O15151 whole entry, looked up): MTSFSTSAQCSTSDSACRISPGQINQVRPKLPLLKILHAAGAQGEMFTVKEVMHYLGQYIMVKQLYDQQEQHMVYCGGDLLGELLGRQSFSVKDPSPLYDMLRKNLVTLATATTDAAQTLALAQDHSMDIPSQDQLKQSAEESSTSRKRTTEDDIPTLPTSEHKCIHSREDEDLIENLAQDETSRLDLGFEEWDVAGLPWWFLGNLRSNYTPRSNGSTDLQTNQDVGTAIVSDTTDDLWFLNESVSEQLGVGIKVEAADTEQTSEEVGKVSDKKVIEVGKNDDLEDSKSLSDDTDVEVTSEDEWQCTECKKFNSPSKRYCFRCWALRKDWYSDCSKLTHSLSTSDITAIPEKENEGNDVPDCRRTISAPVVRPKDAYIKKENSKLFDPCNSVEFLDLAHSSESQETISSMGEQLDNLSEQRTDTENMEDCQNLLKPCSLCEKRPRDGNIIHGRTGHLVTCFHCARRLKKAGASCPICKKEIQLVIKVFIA
# Sequence (Q00987 whole entry, looked up): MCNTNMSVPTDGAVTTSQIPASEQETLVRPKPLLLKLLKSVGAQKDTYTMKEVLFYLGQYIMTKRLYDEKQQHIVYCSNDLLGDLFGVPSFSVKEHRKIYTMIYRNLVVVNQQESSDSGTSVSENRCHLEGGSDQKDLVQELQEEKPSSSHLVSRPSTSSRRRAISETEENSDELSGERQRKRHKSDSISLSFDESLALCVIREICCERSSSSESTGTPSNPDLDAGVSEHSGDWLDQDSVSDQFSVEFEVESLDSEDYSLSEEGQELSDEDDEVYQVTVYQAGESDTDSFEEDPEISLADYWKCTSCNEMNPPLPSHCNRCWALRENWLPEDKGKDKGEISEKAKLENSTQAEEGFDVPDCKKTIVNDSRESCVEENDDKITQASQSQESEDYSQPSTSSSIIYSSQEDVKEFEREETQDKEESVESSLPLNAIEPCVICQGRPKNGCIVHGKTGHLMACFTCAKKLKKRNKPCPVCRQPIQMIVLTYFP
# Experiment: inhibitors of human Mdm2-MdmX association, primary screen, cell-based, luminescence, split luciferase, SaOS-2, uHTS (AID 485346)
# Conditions: SaOS-2 split-luciferase Mdm2/MdmX complementation, at 8 µM, active compounds read high
row,SMILES,inhibition
1,Cc1ccc(NNC(=O)C2CCC2)cc1C,-2.12%
2,CC(=O)c1ccc(S(=O)(=O)N2CCN(C(=O)/C=C/c3ccc4ccccc4n3)CC2)cc1,79.9% (active)
3,Cc1ccc(S(=O)(=O)N(C)CC(=O)NCCc2c[nH]c3ccccc23)cc1,6.29%
4,NC(=O)c1sc2nc3c(c(-c4ccccc4)c2c1N)CCC3,57.3% (active)
5,O=C1c2ccccc2[C@@H]2C[C@@H](O)[C@H](Nc3ccccc3Cl)CCN12,22.5%
6,Cc1[nH]c(C)c(S(=O)(=O)N2CCN(c3cccc(C(F)(F)F)c3)CC2)c1C(=O)N1CCCC1,14.7%
7,CCOC(=O)C1=C(NC(=S)NC(=O)c2ccccc2)c2ccccc2CC1(C)C,51.4% (active)
8,O=C(CCC(=O)N1CCCC1)Nc1ccc([N+](=O)[O-])cc1,8.85%
9,CCOC(=O)N1CCN(CCC(=O)Nc2cc(OC)ccc2OC)CC1,-21.2%
10,Cc1c(-c2ccccc2)cn2c1-c1ccc(C)n1CC2,-3.59%
11,CCCCn1nc(C(=O)Nc2cccc(C(=O)NC3CC3)c2)c2ccccc2c1=O,-19.3%
12,COC(C[C@@H](O)C[C@H](O)[C@H](C)OCc1ccccc1)OC,-23%
13,O=C(Nc1ccnn1C1CCN(C/C=C/c2ccc(F)cc2)CC1)C1CCCC1,22.3%
14,N#Cc1ccc(C(=O)Nc2nc(-c3cccs3)c(C(=O)C(F)(F)F)s2)cc1,83.2% (active)
15,O=[N+]([O-])c1ccccc1/C=C/CN1CCCC(CO)C1 (stereo not drawn),3.12%
16,COc1ccccc1-c1sc2ccccc2c1-c1ccc(C(C)=O)cc1,7.74%
17,Cc1cc(N2CCCC2)ccc1NC(=O)COc1ccc(Cl)cc1,-1.43%
18,COc1cccc(C2=CC(=O)C[C@H](c3ccc(F)cc3)C2)c1OC,11.8%
19,Cc1ccc(C)c(NC(=O)CN(C)C(=O)c2ccc3ncsc3c2)c1,10.9%
20,CC(=O)Nc1ccc(C(=O)/C=C/c2ccc[nH]2)cc1,1.87%
21,O=C(NC(=O)c1ccccc1N1CCCCC1)Nc1ccc(Br)cc1,51.5% (active)

row,SMILES,inhibition
1,CCn1c(CSCc2c(Cl)cccc2Cl)n[nH]c1=S,7.91%
2,CCc1ccc(NC2Nc3cc(C)nn3S2)cc1 (stereo not drawn),-161%
3,COc1ccccc1CNC(=O)COC(=O)c1sc(C)nc1C,-9.07%
4,COc1cc(Cl)c(C)cc1NC(=O)[C@@H]1CCCN1C(=O)c1cccs1,6.14%
5,O=C(Nc1nnc(-c2ccco2)o1)c1ccc(S(=O)(=O)N2CCOCC2)cc1,-9.19%
6,Oc1cccc(/C=N/Nc2ccc(Cl)nn2)c1O,68.6% (active)
7,Cc1c(Cl)cccc1NC(=S)NCC(O)c1ccccc1 (stereo not drawn),-14.3%
8,O=C(CCN1C(=O)/C(=C/c2cccs2)SC1=S)NNC(=O)c1cccc(O)c1,-31.2%
9,CC(NC(=O)COC(=O)C1CCN(S(=O)(=O)c2ccccc2C(F)(F)F)CC1)c1ccccc1 (stereo not drawn),-7.62%
10,CC(=O)c1cc(NC(=O)c2ccccc2)c(=O)oc1/C=C/N(C)C,-7.04%
11,CC(C)(C)C1CCC(C(=O)Nc2cccnc2)CC1 (stereo not drawn),19%
12,CSc1nnc(NC(=O)c2nc(S(=O)(=O)Cc3ccc(C)cc3)ncc2Cl)s1,98.2% (active)
13,Cc1cccnc1NC(=O)c1cccc(S(=O)(=O)N2CCN(c3ccc(F)cc3)CC2)c1,28.4%
14,CCSc1nnc(NC(=O)c2ccc(C)cc2)s1,-64.2%
15,CC(=O)/C(=N\Nc1ccc(Cl)cc1Cl)Sc1cccc2cccnc12,63.2% (active)
16,O=[N+]([O-])c1cccc2ncccc12,10.6%
17,CCCCNC(=O)C(C)N(CCN(C)C)C(=O)CCCCCN1C(=O)NC(c2ccc(Cl)cc2)C(C(=O)OCc2ccccc2)=C1C (stereo not drawn),97.4% (active)
18,COc1ccc(Br)c2c1C(=O)CC2,7.81%
19,O=C(NCC#CCSc1nnc(-c2cccc3ccccc23)o1)c1cccs1,81.5% (active)
20,C=CCOCCN(C)C1=NS(=O)(=O)c2ccccc21,5.66%
21,O=C(Nc1ccc(Br)cc1)c1cccc(NC(=O)C2C3CC4OC(=O)C2C4C3)c1 (stereo not drawn),8.16%

row,SMILES,inhibition
1,COCCCNC(=S)NC(=O)c1ccccc1,-18.2%
2,COc1ccc(-c2[nH]ncc2CN(C)Cc2c(C)n[nH]c2C)c(OC)c1,15.3%
3,Cc1ccc(-c2ccc(=O)n(Cc3ccc(F)cc3Cl)n2)cc1,-15.3%
4,COc1ccc(C(O)(C2CCCCC2)C(CN2CCCC2)c2ccccc2)cc1 (stereo not drawn),33.8%
5,CCC(=O)c1ccc(OCC(O)Cn2nc(C)c(C(C)=O)c2C)cc1 (stereo not drawn),4.82%
6,CCCCn1c(-c2cccc(C)c2)nc2cc3[nH]c(=O)c(C(C)C)nc3cc21,55.1% (active)
7,CCN(CC)S(=O)(=O)c1ccc(NC(=O)c2cccnc2Cl)c(NC(=O)c2cccnc2Cl)c1,94.7% (active)
8,C/C(=N\NC(=O)c1ccoc1C)c1ccccc1O,49.2%
9,COc1ccccc1NC(=O)C1CCN(C(=O)c2ccc(C(C)(C)C)cc2)CC1,28.8%
10,O=C(NC1CCCC1)C1CCN(C(=O)Nc2cccc(Cl)c2)CC1,-30.9%
11,O=C1NCCn2nc3ccccc3c21,16.4%
12,COc1ccc2c(c1)O/C(=C\c1ccccc1O)C2=O,-152%
13,CCOc1ccccc1NC(=O)Cn1nnc(C(=O)NCc2cccs2)c1N,61.5% (active)
14,O=C(N/N=C/c1cccc(O)c1)c1cc2c(ccc3ccccc32)o1,-1.11%
15,COC(=O)C1=C(C(=O)OC)[C@@H]2N(C)c3ccccc3[C@@]23C[C@@H](C(=O)OC)N(C(=O)c2ccco2)C3=N1,30%
16,CC(=O)C1=C(O)C(=O)N(c2ccc(Br)cc2)C1c1ccc([N+](=O)[O-])cc1 (stereo not drawn),16.7%
17,CCNC(=O)COC(=O)/C=C/c1c(C)nn(Cc2cccc(OC)c2)c1Cl,11.4%
18,CCc1nc(C)cn1S(=O)(=O)c1cc(OC)c(C)cc1C,8.72%
19,O=C(Nc1ccc(N2C(=O)c3cccc4cccc(c34)C2=O)cc1)c1ccc(N2CCCCC2)c([N+](=O)[O-])c1,-6.66%
20,N=c1n(CCc2ccccc2)c2ccccc2n1Cc1ccccc1F,64.2% (active)
21,CC[C@@H]1CCCCc2ccccc2[C@@H](C(=O)C[C@H](O)CC(C)=O)OC1=O,33%
